Hit rate of the full screen: of about 5,500 compounds, about 2,000 (36%) were called active. Roughly 18% stayed inconclusive and do not appear here. Cut-off read from the data, not from the text of the source: active = normalized growth mostly below about 0.91 (no sharp cut-off); inconclusive = no clear call, values can overlap the other calls; inactive = mostly above about 0.92. Some of the results follow.
Test: chemical genetic growth profiling, strain panel (AID 1159580);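 note: tested at 20 µM; growth read once vehicle control cultures reached saturation at 30 °C; 1 = growth at the plate median or of vehicle wells; lower values mean less growth of the strain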
Settings: S. cerevisiae deletion strains, growth OD

Measured: normalized growth

C=C1CCC(=O)C(C)CCC2C1CC2(C)C (stereo unspecified)
inactive: locus YAL013W, strain DEP1, hits give low values 1.01 | locus YBR021W, strain FUR4, hits give low values 1 | locus YBR229C, strain ROT2, hits give low values 1.02 | locus YCL029C, strain bik1, hits give low values 0.993 | locus YDL035C, strain GPR1, hits give low values 1 | locus YDL074C, strain BRE1, hits give low values 1 | locus YDL101C, strain DUN1, hits give low values 1.03 | locus YDL134C, strain PPH21, hits give low values 1.03 | locus YDL185W, strain tfp1, hits give low values 1 | locus YDL192W, strain arf1, hits give low values 0.972 | locus YDR101C, strain arx1, hits give low values 0.987 | locus YDR150W, strain NUM1, hits give low values 1.02 | locus YDR162C, strain NBP2, hits give low values 1.06 | locus YDR318W, strain mcm21, hits give low values 0.998 | locus YDR388W, hits give low values 0.997 | locus YDR502C, strain sam2, hits give low values 1 | locus YEL061C, strain CIN8, hits give low values 1.01 | locus YER110C, hits give low values 0.99 | locus YER155C, strain BEM2, hits give low values 1.02 | locus YER167W, strain BCK2, hits give low values 1.01 | locus YGL078C, strain dbp3, hits give low values 0.995 | locus YGL086W, strain mad1, hits give low values 0.986 | locus YGL248W, strain PDE1, hits give low values 1.03 | locus YGR135W, strain pre9, hits give low values 1.01 | locus YGR252W, strain gcn5, hits give low values 1 | locus YHR030C, strain SLT2, hits give low values 1.02 | locus YHR079C, strain IRE1 (second series), hits give low values 0.984 | locus YHR094C, strain hxt1, hits give low values 0.996 | locus YHR129C, strain ARP1, hits give low values 1.02 | locus YHR200W, strain rpn10, hits give low values 0.995 | locus YIL066C, strain RNR3, hits give low values 1.02 | locus YIL073C, strain SPO22, hits give low values 0.971 | locus YIL125W, strain kgd1, hits give low values 0.987 | locus YIR030C, strain dcg1, hits give low values 0.998 | locus YJL095W, strain BCK1, hits give low values 1.02 | locus YJL134W, strain LCB3, hits give low values 1.02 | locus YJL168C, strain set2, hits give low values 1.01 | locus YJL187C, strain SWE1 (second series), hits give low values 1.03 | locus YJR043C, strain POL32, hits give low values 1.03 | locus YKL009W, strain mrt4, hits give low values 0.976 | locus YKL068W, hits give low values 1.01 | locus YKL085W, strain MDH1 (second series), hits give low values 0.99 | locus YKL085W, strain MDH1, hits give low values 0.99 | locus YLR039C, strain RIC1, hits give low values 1.01 | locus YLR058C, strain SHM2, hits give low values 1.02 | locus YLR102C, strain apc9, hits give low values 0.994 | locus YLR262C, strain YPT6, hits give low values 1.03 | locus YLR268W, strain sec22, hits give low values 0.985 | locus YLR330W, strain CHS5, hits give low values 1.02 | locus YLR342W, strain FKS1 (second series), hits give low values 1.01 | locus YLR371W, strain rom2, hits give low values 0.994 | locus YLR418C, strain cdc73, hits give low values 1.01 | locus YML016C, strain PPZ1, hits give low values 1.02 | locus YML032C, strain rad52, hits give low values 0.997 | locus YML124C, strain tub3, hits give low values 0.995 | locus YMR078C, strain ctf18, hits give low values 1 | locus YMR223W, strain ubp8, hits give low values 1.01 | locus YMR263W, strain SAP30, hits give low values 1.03 | locus YMR307W, strain GAS1, hits give low values 1.08 | locus YNL067W, strain RPL9B, hits give low values 1.02 | locus YNL233W, strain BNI4, hits give low values 1.03 | locus YNL250W, strain rad50, hits give low values 1.01 | locus YNL271C, strain bni1, hits give low values 0.999 | locus YNL298W, strain CLA4, hits give low values 1.03 | locus YNL307C, strain MCK1, hits give low values 0.995 | locus YNR052C, strain pop2, hits give low values 0.989 | locus YOL006C, strain TOP1, hits give low values 1.03 | locus YOL012C, strain htz1 0.879 | locus YOL147C, strain pex11, hits give low values 0.987 | locus YOR061W, strain CKA2, hits give low values 1.02 | locus YOR069W, strain VPS5, hits give low values 1.02 | locus YOR136W, strain idh2, hits give low values 0.991 | locus YOR144C, strain elg1, hits give low values 0.987 | locus YOR184W, strain ser1, hits give low values 0.977 | locus YOR316C, strain cot1, hits give low values 0.998 | locus YPR119W, strain clb2, hits give low values 0.983 | locus YPR141C, strain kar3, hits give low values 0.994 | locus YPR163C, strain tif3, hits give low values 0.997 | locus YPR167C, strain met16, hits give low values 0.99 | strain wtn01, hits give low values 0.966
active: locus YKR001C, strain vps1, hits give low values 0.864
